The supplement of paper PMC11634586
Values without a mark were called inactive.

tested on: NCI-H1688; test: inhibition of cell viability relative to untreated control (fraction); higher = stronger growth inhibition, active = 0.5 or more; settings: 30 µM; 24 h
Method in brief: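 NCI-H1688 small cell lung cancer cells were plated in 96-well plates at 3 × 10^3 cells/well, and 24 h later they were exposed to a natural compound library (TargetMol) at 30 µM for 24 h at 37°C with 5% CO2. Viability was measured in triplicate using Cell Counting Kit-8, read as absorbance at 450 nm. Inhibition of cell viability is given as a fraction, calculated from viability normalised to untreated cells.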

Which “inhibition of cell viability” value does the source give for `OC[C@@H](O)[C@H](O)[C@@H](O)CO` [Xylitol] here?
The value was 0.015.

`C=C1C[C@@]23CC[C@H]4[C@@](C)(CCC[C@@]4(C)C(=O)O[C@@H]4O[C@H](CO)[C@@H](O)[C@H](O)[C@H]4O)[C@@H]2CC[C@]1(O[C@@H]1O[C@H](CO)[C@@H](O)[C@H](O)[C@H]1O[C@@H]1O[C@H](CO)[C@@H](O)[C@H](O)[C@H]1O)C3` [Stevioside] was tested. Which “inhibition of cell viability” value did it give?
The value was -0.031.

With `NCCCS(=O)(=O)O` [Homotaurine] as the compound, how does the “inhibition of cell viability” value read?
The value was 0.357.

Which “inhibition of cell viability” value does the source give for `Cc1cccc(C)c1NC(=O)c1ccccc1C(=O)O` [Ftaxilide] here?
The value was -0.0604.

Which “inhibition of cell viability” value does the source give for `N[C@@H](Cc1cc(I)c(Oc2ccc(O)c(I)c2)c(I)c1)C(=O)O` [Lyothyronine] here?
The value was 0.0198.

For `O=C(O)[C@H]1O[C@@H](Oc2cc3oc(-c4ccc(O)cc4)cc(=O)c3c(O)c2O)[C@H](O)[C@@H](O)[C@@H]1O` [Breviscapin], which “inhibition of cell viability” value is on record?
The value was 0.262.

For `C[C@H](CCC(=O)NCC(=O)O)[C@H]1CC[C@H]2[C@@H]3[C@H](O)C[C@@H]4C[C@H](O)CC[C@]4(C)[C@H]3C[C@H](O)[C@]12C` [Glycocholic acid], which “inhibition of cell viability” value is on record?
Its value is -0.11.

For `OCc1c[nH]c2ccccc12` [Indole-3-carbinol], which “inhibition of cell viability” value is on record?
The value was 0.0235.

`CN(N=O)C(=O)N[C@@H](C=O)[C@@H](O)[C@H](O)[C@H](O)CO` [Streptozocin] was tested. Which “inhibition of cell viability” value did it give?
The value was 0.214.

`C/C=C/c1ccc(OC)cc1` [Trans-Anethole] was tested. Which “inhibition of cell viability” value did it give?
Its value is -0.146.

`OC[C@H]1O[C@H](OCC2O[C@@H](O)[C@H](O)[C@@H](O)[C@@H]2O)[C@H](O)[C@@H](O)[C@H]1O` (stereo partly drawn) [Melibiose] was tested. Which “inhibition of cell viability” value did it give?
Its value is -0.13.

Which “inhibition of cell viability” value does the source give for `O=C[C@H](O)[C@@H](O)[C@H](O)CO` (racemic) [DL-Xylose] here?
Its value is -0.162.

`N[C@@H](Cc1cc(I)c(O)c(I)c1)C(=O)O` [3,5-Diiodotyrosine Dihydrate] was tested. Which “inhibition of cell viability” value did it give?
The value was 0.24.
